Several values for one entry are separate records, joined by “and”; a condition that tells them apart may be missing. Equal entries are not always repeated. Results filed as inconclusive are left out. Some compounds were tested as several samples or in several runs, with calls that do not always agree. Activity calls are given as the source filed them. Unless noted, calls come from the whole dose curve; as a rule, active = well fitted curve in the direction sought with a large enough effect in the repeat runs; inconclusive = weak or mixed curves; inactive = no such curve, though single readings can be large; an effect the other way counts as inactive or inconclusive.
Tests used:
[1] = qHTS assay to identify small molecule agonists of the hypoxia (HIF-1) signaling pathway - cell viability counter screen (AID 1224844; calls by dose curve; note: nearly all actives have a fitted effect of over 50% in size; note: potency is the fitted concentration of half-maximal effect); settings: HRE-bla ME-180 viability, CellTiter-Glo luminescence, 17 h; series mostly up to 76.8 µM
Outline: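 HRE-bla ME-180; 0.5% dFBS; cpd 17 h, 37C, 5% CO2; CellTiter-Glo lum., 30 min RT, post-FRET read, same wells.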

[2] = qHTS assay to identify small molecule agonists of H2AX (AID 1224845; active = well fitted activation curve with a large enough effect in the signal ratio in the repeat runs, not every such curve was filed as active; the % refers to the signal ratio); settings: CHO-K1 phospho-H2AX Ser139 HTRF, 3 h; series mostly up to 154 µM
Outline: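 Phospho-H2AX Ser139 measured by HTRF (ex 320 nm; em 665 and 620 nm) after 24 hr antibody incubation. Compounds, 15 concentrations, 0.76% DMSO, were applied to CHO-K1 cells for 3hr at 37C before lysis.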

[3] = qHTS assay to identify small molecule agonists of H2AX - cell viability counter screen (AID 1224847; calls by dose curve; note: nearly all actives have a fitted effect of over 30% in size; note: potency is the fitted concentration of half-maximal effect); settings: CHO-K1 viability, CellTiter-Glo luminescence, 3 h; series mostly up to 154 µM
Outline: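 We seed wild-type CHO-K1 cells overnight, treat them for 3 hr at 37C with compounds in 15-concentration series, and quantify remaining viability by CellTiter-Glo luminescence.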

[4] = A CellTox Green Cytotoxicity Assay to monitor cytotoxicity in HEK293 cells - 0 hour (AID 1224869); settings: CellTox Green fluorescence; series mostly up to 76.8 µM; note: nearly all actives have a fitted effect of over 50% in size
Outline: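 Tox21 screen in HEK293: membrane-impermeant cyanine dye fluoresces on binding dead-cell DNA; compound pinned 5 h post-seeding, plates held at 37 C, signal read repeatedly through 40 h.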

[5] = qHTS assay to identify small molecule agonists of the hypoxia (HIF-1) signaling pathway (AID 1224846; active = well fitted activation curve with a large enough effect in the signal ratio in the repeat runs, not every such curve was filed as active; the % refers to the signal ratio; note: potency is the fitted concentration of half-maximal effect); settings: HRE-bla ME-180 cells, beta-lactamase ratio, 17 h; series mostly up to 76.8 µM
Outline: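 Reporter induction in HRE-bla ME-180 cells is taken as agonism: cells sit 5 hrs after plating, receive compounds or DMSO only, incubate 17 hrs at 37C under 5% CO2, and are loaded with CCF4-AM for beta-lactamase FRET measurement.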

[6] = qHTS assay to identify small molecule antagonists of the estrogen related receptor (ERR) signaling pathway from Tox21 library (AID 1224848); settings: ERR reporter cell line, luciferase antagonist mode, 18 h; series mostly up to 92.4 µM; note: nearly all actives have a fitted effect of over 50% in size; note: potency is the fitted concentration of half-maximal effect
Outline: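 Luciferase luminescence (ONE-Glo, 30 min room temperature) was the read-out. Cells of the NTP-supplied ERR line, 2,000 per well, were given 6 h at 37 C before compound addition in DMSO and 18 h exposure at 37 C.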

[7] = qHTS assay to identify small molecule agonists of the estrogen related receptor (ERR) signaling pathway from Tox21 library (AID 1224849; calls by dose curve; note: nearly all actives have a fitted effect of over 15% in size); settings: ERR reporter cell line, ONE-Glo luciferase, 18 h
Outline: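 Tox21 compounds tested for ERR agonism in an NTP reporter cell line: 18 h treatment at 37 C, then ONE-Glo luminescence.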

[8] = qHTS RealTime-Glo MT Cell Viability Assay in HepG2 cells - 24 hour (AID 1224867); settings: RealTime-Glo luminescence; series mostly up to 76.8 µM; note: nearly all actives have a fitted effect of over 50% in size; note: potency is the fitted concentration of half-maximal effect
Outline: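 HepG2 cells (600/well) were dispensed with RealTime-Glo reagents, incubated 5 h at 37 °C, then treated with compounds in DMSO for up to 40 h. Nonlytic NanoLuc luminescence reflecting viable cells was read at each stated time point.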

[9] = qHTS RealTime-Glo MT Cell Viability Assay in HEK293 cells - 32 hour (AID 1224868); settings: RealTime-Glo luminescence; series mostly up to 76.8 µM; note: nearly all actives have a fitted effect of over 50% in size; note: potency is the fitted concentration of half-maximal effect
Outline: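 HEK293 cells seeded with NanoLuc/prosubstrate reagent, rested 5 h at 37 C, then dosed and kept at 37 C up to 40 h. Nonlytic real-time luminescence from viable cells read at 0, 8, 16, 24, 32 and 40 h.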

[10] = qHTS RealTime-Glo MT Cell Viability Assay in HepG2 cells - 40 hour (AID 1224870); settings: RealTime-Glo luminescence; series mostly up to 76.8 µM; note: nearly all actives have a fitted effect of over 50% in size; note: potency is the fitted concentration of half-maximal effect
Outline: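 Real-time viability: cells seeded at 600 per well together with NanoLuc and cell-permeant prosubstrate, compounds added after 5 h incubation. Luminescence tracked at 0, 8, 16, 24, 32 and 40 h of exposure.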
% is set by controls: 0 for no effect and ±100 for the full control effect.

O=C1CCc2cc(OCCCCc3nnnn3C3CCCCC3)ccc2N1
inactive: Potency [1] | Potency [2] | Potency [3] | Potency [4]

O=S(=O)(O)c1ccccc1/C=C/c1ccc(-c2ccc(/C=C/c3ccccc3S(=O)(=O)O)cc2)cc1
inactive: Potency [1] | Potency [3] | Potency [6] | activity change, positive = activation ([7]; at 92.4 µM (top of the series)) 4.34% | Potency [8] | Potency [9] | Potency [4]
active: Potency [5] 39.4 µM

COc1ccc2c(c1)c(CC(=O)OC/C=C(\C)CC/C=C(\C)CCC=C(C)C)c(C)n2C(=O)c1ccc(Cl)cc1
inactive: Potency [1] | Potency [2] | Potency [3] | Potency [6] | activity change, positive = activation ([7]; at 42.5 µM (top of the series)) -0.248% | Potency [8] | Potency [9] | Potency [4]

Cc1c(C)c([N+](=O)[O-])c(C(C)(C)C)c([N+](=O)[O-])c1C
inactive: Potency [1] | Potency [2] | Potency [5] | Potency [6] | activity change, positive = activation ([7]; at 92.4 µM (top of the series)) -6.21% | Potency [8] | Potency [9] | Potency [4] | Potency [10]

CCc1oc2ccccc2c1C(=O)c1cc(I)c(O)c(I)c1
inactive: Potency [1] | Potency [2] | Potency [8] | Potency [9] | Potency [4] | Potency [10]

CC(=O)CC(=O)Nc1ccc(S(=O)(=O)O)cc1
inactive: Potency [1] | Potency [2] | Potency [5] | Potency [8] | Potency [9] | Potency [4] | Potency [10]

OC12N=C(c3ccccc3)SC1Cc1cc(Cl)ccc12 (stereo not drawn)
active: activity change, positive = activation ([7]; at 92.4 µM (top of the series)) 47.6%
inactive: Potency [1] | Potency [2] | Potency [5] | Potency [6] | Potency [8] | Potency [10]

CCCCCC(C)OC(=O)COc1ccc(Cl)c2cccnc12 (stereo not drawn)
inactive: Potency [1] | Potency [2] | Potency [5] | Potency [8] | Potency [9] | Potency [4] | Potency [10]

S=c1nccc[nH]1
inactive: Potency [1] | Potency [5] | Potency [3] | Potency [6] | activity change, positive = activation ([7]; at 92.4 µM (top of the series)) -6.52% | Potency [8] | Potency [9] | Potency [4] | Potency [10]

Cc1ccc(C)cc1
inactive: Potency [1] | Potency [5] | Potency [3] | Potency [6] | activity change, positive = activation ([7]; at 92.4 µM (top of the series)) 0.373% | Potency [8] | Potency [9]

CCCCOC(=O)CO
inactive: Potency [1] | Potency [2] | Potency [5] | Potency [3] | Potency [9] | Potency [10]

CC[C@H](C)COC(=O)/C=C/c1ccc(N=Cc2ccc(OC)cc2)cc1
active: Potency [3] 89.7 µM | Potency [9] 21.8 µM
inactive: Potency [1] | Potency [2] | Potency [5] | Potency [10]

COC(=O)c1ccccc1OC
inactive: Potency [1] | Potency [2] | Potency [5] | Potency [6] | activity change, positive = activation ([7]; at 92.4 µM (top of the series)) 0.916% | Potency [8] | Potency [9] | Potency [4] | Potency [10]

Cc1nc2n(c(=O)c1CCN1CCC(c3noc4cc(F)ccc34)CC1)CCCC2
active: Potency [9] 3.79 µM
inactive: Potency [1] | Potency [2] | Potency [3] | Potency [4] | Potency [10]

CC(C)(C)C1CCC(=O)CC1
inactive: Potency [1] | Potency [5] | Potency [3] | Potency [6] | activity change, positive = activation ([7]; at 92.4 µM (top of the series)) -0.544% | Potency [8] | Potency [9]

CCCCCCCCCCCC(=O)OCC(C)OC(=O)CCCCC(=O)O (stereo not drawn)
inactive: Potency [1] | Potency [2] | Potency [3] | Potency [6] | activity change, positive = activation ([7]; at 42.5 µM (top of the series)) -2.88% | Potency [9] | Potency [4] | Potency [10]

OCCN1CCN(CCCN2c3ccccc3Sc3ccc(C(F)(F)F)cc32)CC1
active: Potency [1] 19 µM | Potency [9] 23.9 µM
inactive: Potency [2] | activity change, positive = activation ([7]; at 42.5 µM (top of the series)) -32% | Potency [4]

O=[N+]([O-])c1ccc(O)cc1C(F)(F)F
active: Potency [6] 6.11 µM | Potency [9] 34.7 µM
inactive: Potency [1] | Potency [2] | activity change, positive = activation ([7]; at 92.4 µM (top of the series)) -63.3% | Potency [8] | Potency [4] | Potency [10]

CCCCCCCCCCCCCC[N+](C)(C)Cc1ccccc1
active: Potency [3] 25.7 µM and 49.2 µM | Potency [6] 9.84 µM and 10.6 µM and 11.2 mM | Potency [8] 44.3 µM and 10.7 µM and 17.8 mM | Potency [9] 3.52 µM and 3.01 µM and 2.82 mM | Potency [10] 22.2 µM and 9.52 µM and 15.8 mM
inactive: Potency [2] | activity change, positive = activation ([7]; at 42.5 µM (top of the series)) -57.9% | activity change, positive = activation ([7]; at 92.4 µM (top of the series)) -69.7% | activity change, positive = activation ([7]; at 46.2 mM (top of the series)) -75.1%
inactive and 17.8 mM (active): Potency [1]

O=C1NC(=O)[C@@H]2CC=CC[C@H]12
active: Potency [1] 19.5 µM
inactive: Potency [2] | Potency [3] | Potency [6] | activity change, positive = activation ([7]; at 92.4 µM (top of the series)) -12.4% | Potency [8] | Potency [9] | Potency [4] | Potency [10]

O=S(=O)(O)c1ccc(Nc2nc(Nc3ccc(/C=C/c4ccc(Nc5nc(Nc6ccc(S(=O)(=O)O)cc6)nc(N(CCO)CCO)n5)cc4S(=O)(=O)O)c(S(=O)(=O)O)c3)nc(N(CCO)CCO)n2)cc1
inactive: Potency [1] | Potency [3] | Potency [6] | activity change, positive = activation ([7]; at 42.5 µM (top of the series)) 7.49% | Potency [9] | Potency [4] | Potency [10]

O=C(O)c1cc(O)c2ccccc2c1O
active: Potency [1] 11 µM | Potency [3] 50.5 µM | Potency [6] 61.1 µM | Potency [8] 19.5 µM | Potency [9] 43.6 µM
inactive: activity change, positive = activation ([7]; at 92.4 µM (top of the series)) -58.1% | Potency [4]

O=C(O)c1cc(-c2ccc(F)cc2F)ccc1O
inactive: Potency [1] | Potency [5] | Potency [6] | activity change, positive = activation ([7]; at 42.5 µM (top of the series)) -14.2% | Potency [9] | Potency [4] | Potency [10]

CC(C)(C)c1ccc(C(O)CCCN2CCC(C(O)(c3ccccc3)c3ccccc3)CC2)cc1 (stereo not drawn)
active: Potency [1] 21.3 µM | Potency [3] 34.8 µM | Potency [8] 6.01 µM | Potency [9] 4.77 µM | Potency [10] 4.77 µM

CN(C)c1ccc(C(=C2C=CC(=[N+](C)C)C=C2)c2ccc(N(C)C)cc2)cc1
active: Potency [1] 19.4 µM and 54.9 µM | Potency [3] 3.17 µM and 12.7 µM and 13.9 µM | Potency [8] 24.4 µM and 24.5 µM and 10.7 µM | Potency [9] 2.74 µM and 6.92 µM and 2.39 µM | Potency [10] 34.5 µM and 43.6 µM and 26.8 µM
inactive: Potency [4]
